According to PubChem BioAssay (Tox21):
Unmarked numbers belong to inactive results. Inconclusive results are not listed. A call without a number means that no potency is given here. Activity calls are given as the source filed them. Unless noted, the call rests on the fitted dose curve.

Key:
[1] = Nuclear factor erythroid 2-related factor 2/antioxidant responsive element (Nrf2/ARE) small molecule agonists: qHTS cell viability counter screen in human keratinocytes (AID 1919968; active means well fitted cell-killing curve with a large enough effect in the repeat runs; further: nearly all actives have a fitted effect of over 55% in size; further: potency means the concentration at half of the fitted maximal effect)
Method in brief: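 CellTiter-Fluor fluorescence, read 1 h after reagent, gave viability in the same wells as the ARE-luciferase assay. KeratinoSens cells (1,500/well) had 23 h compound exposure at 37 C/5% CO2 following 5 h plating.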

[2] = Nuclear factor erythroid 2-related factor 2/antioxidant responsive element (Nrf2/ARE) small molecule agonists: luciferase reporter gene qHTS assay in human keratinocytes (AID 1919969); further: nearly all actives have a fitted effect of over 35% in size
[3] = molecular target: Gonadotropin-releasing hormone receptor (Homo sapiens) (UniProt P30968); assay: Human gonadotropin-releasing hormone receptor (GnRHR) small molecule agonists, calcium flux assay in GnRHR-HEK293 cells (AID 1920063); further: nearly all actives have a fitted effect of over 35% in size
Sequence of Gonadotropin-releasing hormone receptor (Homo sapiens) (P30968 whole entry, looked up): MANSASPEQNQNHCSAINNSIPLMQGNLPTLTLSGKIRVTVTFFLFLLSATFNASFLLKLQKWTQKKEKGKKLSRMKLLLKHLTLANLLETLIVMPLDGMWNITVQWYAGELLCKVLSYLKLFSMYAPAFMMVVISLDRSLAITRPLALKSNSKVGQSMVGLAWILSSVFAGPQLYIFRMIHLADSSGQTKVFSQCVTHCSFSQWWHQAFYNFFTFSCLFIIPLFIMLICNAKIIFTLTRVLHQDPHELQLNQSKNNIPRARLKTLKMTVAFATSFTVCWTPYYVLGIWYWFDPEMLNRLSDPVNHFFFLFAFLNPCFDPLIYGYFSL
Method in brief: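 Agonist mode: compounds at 15 concentrations, in triplicate, went onto calcium dye-loaded GnRHR-HEK293 cells. Intracellular calcium was then followed as 480/540 nm fluorescence at 1 s intervals over 3 min.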

[4] = G protein-coupled receptor (GPCR) small molecule agonists, calcium flux assay: HEK293 wild type cell line counter screen (AID 1920065)
Method in brief: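 Calcium flux counter screen: compound added in agonist mode at 15 concentrations in triplicate to dye-loaded parental HEK293 cells. Fluorescence (480/540) read kinetically for 3 min; ATP served as positive control.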

[5] = p53 small molecule agonists, cell-based qHTS assay with human liver microsomes (AID 1963577);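 further: p53 response element beta-lactamase reporter cells with liver microsomes plus NADPH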
Method in brief: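 With metabolic activation: human liver microsomes (0.5 mg/mL final) plus NADPH (0.5 mg/mL final) added alongside compounds to p53RE-bla cells; 16 h 37 C exposure; beta-lactamase read by LiveBLAzer fluorescence.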

[6] = p53 small molecule agonists, cell-based qHTS assay with rat liver microsomes (AID 1963578)
Method in brief: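 Metabolic activation by rat liver microsomes and NADPH, each 0.5 mg/mL final, added right after compounds to p53RE-bla reporter cells (4,000/well, plated 5 h earlier). 16 h at 37 C, then LiveBLAzer substrate for 2 h at room temperature in the dark; fluorescence read-out.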

[7] = p53 small molecule agonists, cell-based qHTS assay with human liver microsomes: qHTS cell viability counter screen (AID 1963579); further: nearly all actives have a fitted effect of over 45% in size; further: potency means the concentration at half of the fitted maximal effect
Method in brief: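 Metabolic activation used human liver microsomes and NADPH, both 0.5 mg/mL final, over 16 hours at 37 C on p53RE-bla cells (4,000/well). Cytotoxicity measured by CellTiter-Glo luminescence, 30 min at room temperature.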

[8] = p53 small molecule agonists, cell-based qHTS assay with rat liver microsomes: qHTS cell viability counter screen (AID 1963580); further: nearly all actives have a fitted effect of over 45% in size; further: potency means the concentration at half of the fitted maximal effect
Method in brief: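 After the beta-lactamase ratio was read, CellTiter-Glo was added to the same wells and luminescence measured at 30 min; cells had been treated 16 h at 37 C with compounds, rat liver microsomes and NADPH (0.5 mg/mL final each).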

[9] = p53 small molecule agonists, cell-based qHTS assay: qHTS cell viability counter screen (AID 1963581); further: nearly all actives have a fitted effect of over 45% in size; further: potency means the concentration at half of the fitted maximal effect
Method in brief: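 Counter screen read by CellTiter-Glo luminescence (ATP content, 30 min at room temperature), run in the same wells as the beta-lactamase reporter read. HCT-116 p53RE-bla cells saw compounds for 16 h at 37 C.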

[10] = p53 small molecule agonists, cell-based qHTS assay (AID 1963582; active means well fitted activation curve with a large enough effect in the signal ratio in the repeat runs, not every such curve was filed as active; the % refers to the signal ratio)
Method in brief: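 Read-out is beta-lactamase FRET fluorescence after 2 h at room temperature with LiveBLAzer B/G substrate. p53 response element-bla cells were treated 16 h at 37 C with compounds in DMSO, added 5 h after seeding.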

[11] = molecular target: 5-hydroxytryptamine receptor 2A (Homo sapiens) (UniProt P28223); assay: 5-hydroxytryptamine receptor 2A (HTR2A) small molecule agonists, cell-based qHTS assay (AID 1963587); further: nearly all actives have a fitted effect of over 30% in size
Sequence of 5-hydroxytryptamine receptor 2A (Homo sapiens) (P28223 whole entry, looked up): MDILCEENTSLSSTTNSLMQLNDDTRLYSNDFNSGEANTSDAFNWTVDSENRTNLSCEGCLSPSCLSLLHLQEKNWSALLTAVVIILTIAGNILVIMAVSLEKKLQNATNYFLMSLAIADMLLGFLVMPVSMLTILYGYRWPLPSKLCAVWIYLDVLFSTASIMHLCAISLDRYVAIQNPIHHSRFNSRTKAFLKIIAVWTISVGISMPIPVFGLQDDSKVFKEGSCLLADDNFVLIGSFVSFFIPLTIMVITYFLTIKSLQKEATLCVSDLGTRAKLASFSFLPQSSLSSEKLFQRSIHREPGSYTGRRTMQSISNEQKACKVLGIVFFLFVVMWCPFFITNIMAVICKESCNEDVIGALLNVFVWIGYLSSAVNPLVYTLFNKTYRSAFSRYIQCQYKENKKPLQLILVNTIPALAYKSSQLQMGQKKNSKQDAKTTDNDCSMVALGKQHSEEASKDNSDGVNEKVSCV
Method in brief: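 CHO cells stably expressing human HTR2A, plated 18 h, loaded with calcium dye 1 h at 37 C. Agonist mode: compounds added and intracellular calcium fluorescence recorded kinetically for 2 min at 1 sec intervals.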

[12] = molecular target: Muscarinic acetylcholine receptor M1 (Homo sapiens) (UniProt P11229); assay: Cholinergic receptor muscarinic 1 (CHRM1) small molecule antagonists, cell-based qHTS assay (AID 1963588); further: nearly all actives have a fitted effect of over 40% in size
Sequence of Muscarinic acetylcholine receptor M1 (Homo sapiens) (P11229 whole entry, looked up): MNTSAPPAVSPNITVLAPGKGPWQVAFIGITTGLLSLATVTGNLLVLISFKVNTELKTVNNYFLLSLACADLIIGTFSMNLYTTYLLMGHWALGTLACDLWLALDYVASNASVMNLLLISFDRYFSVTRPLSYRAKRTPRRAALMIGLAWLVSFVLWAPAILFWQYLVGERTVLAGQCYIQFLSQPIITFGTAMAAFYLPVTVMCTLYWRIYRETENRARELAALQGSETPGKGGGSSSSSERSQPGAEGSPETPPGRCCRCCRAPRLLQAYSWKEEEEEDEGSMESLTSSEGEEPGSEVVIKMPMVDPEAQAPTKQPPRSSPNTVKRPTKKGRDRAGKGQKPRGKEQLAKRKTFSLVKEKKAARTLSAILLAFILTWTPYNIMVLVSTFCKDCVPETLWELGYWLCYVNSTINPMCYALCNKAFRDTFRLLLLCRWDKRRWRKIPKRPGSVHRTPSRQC
Method in brief: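 Compounds were tested at 15 concentrations in three independent runs. Dye-loaded CHRM1-CHO cells were exposed 5 min at room temperature before stimulation by acetylcholine added at 50nM. Intracellular calcium was read kinetically on FDSS for 3 min.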

[13] = molecular target: Muscarinic acetylcholine receptor M1 (Homo sapiens) (UniProt P11229); assay: Cholinergic receptor muscarinic 1 (CHRM1) small molecule agonists, cell-based qHTS assay (AID 1963589); further: nearly all actives have a fitted effect of over 35% in size
Method in brief: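 Agonist-mode calcium-flux screen: compounds at 15 concentrations, three independent runs, were pin-transferred onto dye-loaded human CHRM1-CHO cells. Fluorescence was then recorded kinetically every second over minutes.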

[14] = cAMP Responsive Elements (CRE) small molecule agonists, cell-based qHTS assay (AID 1963590)
Method in brief: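 Agonist mode: compound added to CRE-bla HEK 293T cells (2,000/well, 18 h after plating) for 3 h at 37 C/5% CO2. Reporter activity detected via FRET beta-lactamase substrate, 2 h room-temperature loading.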

[15] = cAMP Responsive Elements (CRE) small molecule antagonists, cell-based qHTS assay (AID 1963591; active means well fitted inhibition curve with a large enough effect in the signal ratio in the repeat runs, not every such curve was filed as active; the % refers to the signal ratio)
Method in brief: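 Antagonist mode: compounds are added alongside the adenylyl cyclase activator NKH477 (0.25 uM final) to CRE-bla HEK293T cells for 3 h. LiveBLAzer FRET substrate, 2 h at room temperature, reports bla expression.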

[16] = molecular target: Beta-2 adrenergic receptor (Homo sapiens) (UniProt P07550); assay: Adrenergic beta2 receptor (ADRB2) small molecule antagonists, cell-based qHTS assay (AID 1963592); further: series mostly up to about 92 µM; nearly all actives have a fitted effect of over 50% in size
Sequence of Beta-2 adrenergic receptor (Homo sapiens) (P07550 whole entry, looked up): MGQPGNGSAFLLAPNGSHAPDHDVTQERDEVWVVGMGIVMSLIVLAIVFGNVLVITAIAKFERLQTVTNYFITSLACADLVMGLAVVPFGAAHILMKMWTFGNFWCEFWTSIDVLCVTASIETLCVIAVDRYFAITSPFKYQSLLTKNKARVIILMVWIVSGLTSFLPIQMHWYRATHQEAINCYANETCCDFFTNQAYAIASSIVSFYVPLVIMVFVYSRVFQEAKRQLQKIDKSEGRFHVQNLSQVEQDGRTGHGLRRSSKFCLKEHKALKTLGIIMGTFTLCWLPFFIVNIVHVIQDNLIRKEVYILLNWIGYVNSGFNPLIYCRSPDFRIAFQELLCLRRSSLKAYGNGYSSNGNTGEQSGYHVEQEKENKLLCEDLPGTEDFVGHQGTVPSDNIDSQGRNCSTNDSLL
Method in brief: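 Assay format: CHO-ADRB2 cells, 18-20hr seeding at 37C/5% CO2, then compound plus 1nM isoproterenol agonist mix for 0.5hr RT. Homogeneous time-resolved fluorescence cAMP detection after 1hr, expressed as 665/615 nm ratio.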

[17] = molecular target: D(2) dopamine receptor (Homo sapiens) (UniProt P14416); assay: Dopamine D2 receptor (DRD2) small molecule agonists, cell-based qHTS assay (AID 1963594); further: nearly all actives have a fitted effect of over 35% in size
Sequence of D(2) dopamine receptor (Homo sapiens) (P14416 whole entry, looked up): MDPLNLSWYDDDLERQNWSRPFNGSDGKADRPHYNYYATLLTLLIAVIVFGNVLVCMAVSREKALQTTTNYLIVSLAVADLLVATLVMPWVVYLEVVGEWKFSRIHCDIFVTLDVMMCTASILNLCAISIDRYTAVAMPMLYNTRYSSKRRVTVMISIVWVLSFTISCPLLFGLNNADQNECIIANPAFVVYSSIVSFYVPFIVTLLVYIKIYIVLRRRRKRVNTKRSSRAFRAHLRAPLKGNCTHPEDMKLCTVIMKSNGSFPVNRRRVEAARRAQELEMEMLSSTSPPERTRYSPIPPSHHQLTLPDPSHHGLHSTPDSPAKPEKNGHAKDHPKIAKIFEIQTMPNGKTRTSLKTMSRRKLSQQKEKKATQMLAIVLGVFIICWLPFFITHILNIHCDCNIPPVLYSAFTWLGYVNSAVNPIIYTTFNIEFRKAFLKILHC
Method in brief: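 HEK293 cells stably expressing human DRD2, pre-treated with PDE inhibitor Ro20-1724 (0.1 mM final) and compound 10 min at room temperature, then stimulated with NKH477 (200nM […]) for 30 min. cAMP read by HTRF (665/620 nm).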

[18] = molecular target: D(2) dopamine receptor (Homo sapiens) (UniProt P14416); assay: Dopamine D2 receptor (DRD2) small molecule antagonists, cell-based qHTS assay (AID 1963595; active means well fitted inhibition curve with a large enough effect in the signal ratio in the repeat runs, with a control signal flat; the % refers to the signal ratio; further: potency means the concentration at half of the fitted maximal effect)
Method in brief: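 DRD2-HEK293; 0.1 mM Ro20-1724; cpd 10 min RT; NKH477 200 nM + quinpirole 12 nM, 30 min RT; HTRF cAMP (cAMP-d2/anti-cAMP cryptate), 665/620 nm ratio after 1 h.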

[19] = molecular target: 5-hydroxytryptamine receptor 2A (Homo sapiens) (UniProt P28223); assay: 5-hydroxytryptamine receptor 2A (HTR2A) small molecule antagonists, cell-based qHTS assay (AID 1963586); further: nearly all actives have a fitted effect of over 45% in size
Method in brief: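 CHO cells stably expressing human HTR2A were plated for 18 h at 37 C, then loaded with calcium dye for 1 h. Compounds were preincubated 5 min at room temperature before DOI (4 nM solution) was added. Kinetic fluorescence was read for 3 min.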

[20] = molecular target: Beta-2 adrenergic receptor (Homo sapiens) (UniProt P07550); assay: Adrenergic beta2 receptor (ADRB2) small molecule agonists, cell-based qHTS assay (AID 1963593);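 further: CHO cells stably overexpressing human ADRB2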
Method in brief: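 CHO cells stably over-expressing ADRB2 were plated overnight at 37C, then dosed with compounds plus a stimulation mix containing 100uM IBMX and 25uM Ro-20-1724 for 0.5hr at room temperature. cAMP was measured by HTRF competition, 1hr.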

Row | Compound | Potency [1] | Potency [2] | Potency [3] | outcome [4] | Potency [5] | Potency [6] | Potency [7] | Potency [8] | Potency [9] | Potency [10] | Potency [11] | Potency [12] | Potency [13] | Potency [14] | Potency [15] | Potency [16] | Potency [17] | Potency [18] | Potency [19] | Potency [20]
1 | Cc1ccc(N(CCO)CCO)cc1 | inactive | inactive | inactive | inactive | inactive | inactive | inactive | inactive | inactive | inactive | inactive | inactive | inactive | inactive | inactive | inactive | inactive | inactive |  | 
2 | CCCCCCCC[N+](CCCCCCCC)(CCCCCCCC)CCCCCCCC | 8.62 µM (active) | inactive | inactive | inactive | inactive | inactive | 18.2 µM (active) | 16.2 µM (active) | 4.57 µM (active) |  | inactive | inactive | inactive |  |  |  | inactive | 24.3 µM (active) |  | 
3 | O=C(O)CCCCCCC(=O)O | inactive | inactive | inactive | inactive | inactive | inactive | inactive | inactive | inactive |  | inactive | inactive | inactive | inactive | inactive | inactive | inactive | inactive | inactive | inactive
4 | CCC(C)COC(=O)CC(C)C (configuration not stated) | inactive | inactive | inactive | inactive | inactive | inactive | inactive | inactive | inactive |  | inactive | inactive | inactive |  |  | inactive | inactive | inactive | inactive | 
5 | CN(C)c1ccc(C(c2ccccc2)c2ccc(N(C)C)cc2)cc1 | inactive | inactive | inactive | inactive | inactive | inactive | inactive | inactive | inactive |  | inactive |  | inactive | inactive | inactive |  | inactive |  | inactive | inactive
6 | CC1=CC(=O)CC(C)(C)C1(O)/C=C/C(C)=C\C(=O)O (configuration not stated) | inactive | inactive | inactive | inactive | inactive | inactive | inactive | inactive | inactive | inactive |  | inactive | inactive | inactive |  | inactive | inactive | inactive |  | 
7 | CC(Cl)C(Cl)Cl (configuration not stated) | inactive | inactive | inactive | inactive | inactive | inactive | inactive | inactive | inactive |  | inactive | inactive | inactive | inactive | inactive | inactive | inactive | inactive | inactive | 
8 | C[N+](C)(C)CCOC(=O)CCC(=O)OCC[N+](C)(C)C | inactive | inactive | inactive | inactive | inactive | inactive | inactive | inactive | inactive | inactive |  |  |  | inactive | inactive | inactive | inactive | inactive |  | 
